Results: the supplement of paper PMC6897291

Legend:
U-2932 [1] = assay: growth inhibition by drug alone (1 - RLU/untreated control) (fraction); higher = stronger inhibition; settings: 177Lu-lilotomab satetraxetan 0 ug/ml
How it was run: (§1)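 Plates pre-printed with the Selleck Cambridge Cancer Compound library at 10/100 nM (RIVA) or 10/1,000 nM (U-2932) received 3,000 cells/well. These cells had been washed after 18 h untreated or with a radiolabelled anti-CD37 antibody conjugate (~600 MBq/mg; 0.5 µg/ml RIVA, 1 µg/ml U-2932). Growth inhibition was obtained from RealTime-Glo luminescence in relation to untreated no-drug wells. Each daily read from day 3, taken after 1 h at 37°C, was converted as 1 − RLU/mean of 48 such wells per plate.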

RIVA [2] = assay: as above; settings: 177Lu-lilotomab satetraxetan 0 ug/ml
How it was run: as §1

U-2932 [3] = assay: growth inhibition by drug plus 177Lu-lilotomab satetraxetan (1 - RLU/untreated control) (fraction); higher = stronger inhibition; settings: 177Lu-lilotomab satetraxetan 1 ug/ml
How it was run: as §1

RIVA [4] = assay: as above; settings: 177Lu-lilotomab satetraxetan 0.5 ug/ml
How it was run: as §1

| SMILES | growth inhibition by drug alone (U-2932 [1]; 10 nM, time (day): 3) | growth inhibition by drug alone (U-2932 [1]; 10 nM, time (day): 4) | growth inhibition by drug alone (U-2932 [1]; 10 nM, time (day): 5) | growth inhibition by drug alone (U-2932 [1]; 10 nM, time (day): 6) | growth inhibition by drug alone (U-2932 [1]; 1000 nM, time (day): 3) | growth inhibition by drug alone (U-2932 [1]; 1000 nM, time (day): 4) | growth inhibition by drug alone (U-2932 [1]; 1000 nM, time (day): 5) | growth inhibition by drug alone (U-2932 [1]; 1000 nM, time (day): 6) | growth inhibition by drug alone (RIVA [2]; 10 nM, time (day): 3) | growth inhibition by drug alone (RIVA [2]; 10 nM, time (day): 4) | growth inhibition by drug alone (RIVA [2]; 10 nM, time (day): 5) | growth inhibition by drug alone (RIVA [2]; 10 nM, time (day): 6) | growth inhibition by drug alone (RIVA [2]; 100 nM, time (day): 3) | growth inhibition by drug alone (RIVA [2]; 100 nM, time (day): 4) | growth inhibition by drug alone (RIVA [2]; 100 nM, time (day): 5) | growth inhibition by drug alone (RIVA [2]; 100 nM, time (day): 6) | growth inhibition by drug plus 177Lu-lilotomab satetraxetan (U-2932 [3]; 10 nM, time (day): 3) | growth inhibition by drug plus 177Lu-lilotomab satetraxetan (U-2932 [3]; 10 nM, time (day): 4) | growth inhibition by drug plus 177Lu-lilotomab satetraxetan (U-2932 [3]; 10 nM, time (day): 5) | growth inhibition by drug plus 177Lu-lilotomab satetraxetan (U-2932 [3]; 10 nM, time (day): 6) | growth inhibition by drug plus 177Lu-lilotomab satetraxetan (U-2932 [3]; 1000 nM, time (day): 3) | growth inhibition by drug plus 177Lu-lilotomab satetraxetan (U-2932 [3]; 1000 nM, time (day): 4) | growth inhibition by drug plus 177Lu-lilotomab satetraxetan (U-2932 [3]; 1000 nM, time (day): 5) | growth inhibition by drug plus 177Lu-lilotomab satetraxetan (U-2932 [3]; 1000 nM, time (day): 6) | growth inhibition by drug plus 177Lu-lilotomab satetraxetan (RIVA [4]; 10 nM, time (day): 3) | growth inhibition by drug plus 177Lu-lilotomab satetraxetan (RIVA [4]; 10 nM, time (day): 4) | growth inhibition by drug plus 177Lu-lilotomab satetraxetan (RIVA [4]; 10 nM, time (day): 5) | growth inhibition by drug plus 177Lu-lilotomab satetraxetan (RIVA [4]; 10 nM, time (day): 6) | growth inhibition by drug plus 177Lu-lilotomab satetraxetan (RIVA [4]; 100 nM, time (day): 3) | growth inhibition by drug plus 177Lu-lilotomab satetraxetan (RIVA [4]; 100 nM, time (day): 4) | growth inhibition by drug plus 177Lu-lilotomab satetraxetan (RIVA [4]; 100 nM, time (day): 5) | growth inhibition by drug plus 177Lu-lilotomab satetraxetan (RIVA [4]; 100 nM, time (day): 6) |
| --- | --- | --- | --- | --- | --- | --- | --- | --- | --- | --- | --- | --- | --- | --- | --- | --- | --- | --- | --- | --- | --- | --- | --- | --- | --- | --- | --- | --- | --- | --- | --- | --- |
| Cc1cc(Nc2cc(N3CCN(C)CC3)nc(Sc3ccc(NC(=O)C4CC4)cc3)n2)n[nH]1 [VX-680 (MK-0457, Tozasertib)] | 0.0135 | -0.0133 | -0.0455 | -0.102 | 0.116 | 0.0957 | 0.0508 | 0.219 | -0.0364 | -0.0738 | -0.11 | -0.195 | -0.135 | -0.125 | -0.0167 | 0.173 | -0.00926 | 0.0675 | 0.118 | 0.172 | 0.272 | 0.279 | 0.311 | 0.494 | 0.594 | 0.628 | 0.652 | 0.658 | 0.458 | 0.547 | 0.616 | 0.727 |
| CC(C)C[C@H](NC(=O)CNC(=O)c1cc(Cl)ccc1Cl)B1OC(=O)C(CC(=O)O)(CC(=O)O)O1 | 0.0922 | 0.0916 | 0.0981 | -0.0316 | 0.985 | 0.984 | 0.984 | 0.984 | -0.0185 | 0.0392 | -0.0726 | -0.362 | 0.319 | 0.4 | 0.359 | 0.21 | 0.0116 | 0.0804 | 0.149 | 0.155 | 0.984 | 0.985 | 0.986 | 0.988 | 0.542 | 0.596 | 0.606 | 0.609 | 0.64 | 0.701 | – | – |
